From PubChem BioAssay (EPA / NIEHS)
The source made the active and inactive calls. Rule for the calls: active = hit-call score of the fitted dose curve at least 0.9, where 1 is the maximum; inactive = score below 0.9.

Assay: APR_HepG2_CellCycleArrest_24hr: Apredica 24-hour HepG2 Assay for Cell Cycle Arrest (AID 2282905);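 note: cell cycle arrest scored as ratio of 2N to 4N nuclear DNA content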
Details: imaging, actives raise or lower the signal
Description: APR_HepG2_24hr is a cell-based, multiplexed-readout assay that uses HepG2, a human liver cell line, with measurements taken at 24 hours after chemical dosing in a 384-well plate.APR_HepG2_CellCycleArrest_24hr is one of 10 assay component(s) measured or calculated from the APR_HepG2_24hr assay. It is designed to make measurements of cell phenotype, a form of morphology reporter, as detected with fluorescence intensity signals by HCS Fluorescent Imaging technology.Data from the assay component APR_HepG2_CellCycleArrest_24hr was analyzed into 1 assay endpoint. This assay endpoint, APR_HepG2_CellCycleArrest_24hr, was analyzed with bidirectional fitting relative to DMSO as the negative control and baseline of activity. Using a type of morphology reporter, measures of all nuclear dna for gain or loss-of-signal activity can be used to understand the signaling at the pathway-level as they relate to the gene . Furthermore, this assay endpoint can be referred to as a primary readout, because this assay has produced multiple assay endpoints where this one serves a signaling function. To generalize the intended target to other relatable targets, this assay endpoint is annotated to the cell cycle intended target family, where the subfamily is arrest.
Cells were treated with dimethyl sulfoxide (DMSO) as a solvent control at a final concentration of 0.5% v/v or with compounds in DMSO with a resulting final DMSO concentration of 0.5% v/v. Compound treatment was done at concentrations of 0.39, 0.78, 1.56, 3.12, 6.24, 12.5, 25, 50, 100, and 200 uM in duplicate on each plate. Cells were treated with compounds for 1, 24, or 72 hr. Carbonyl […] m-chloro-phenylhydrazone (CCCP) and taxol were used as positive controls for mitochondrial function and cytoskeletal stability, respectively; DMSO served as the negative control for this experiment. Cells were fixed by the direct addition of 50 uL formaldehyde in Hank's Balanced Salt Solution (HBSS) to a final concentration of 3.7%. After incubation in the fixation medium for 30 min at room temperature (293-298 K), cells were rinsed twice with HBSS and treated with cell permeabilization buffer (16 uL of 0.5% Triton X-100) for 10 min at room temperature (293-298 K) before labeling. For mitochondrial membrane potential and mitochondrial measurements, pre-fixed cells were incubated with 50 uL of MitoTracker Red CMXRos (Invitrogen) at a concentration of 250 nM for 30 min before fixation. In the remaining cases, post-fixed cells were labeled by incubation with a multiplexed mixture of primary antibodies in HBSS for 60 min at room temperature (293-298 K) to detect immunoreactivity of c-Jun (1:500), phospho-histone H3 (1:100), phospho-histone H2A.x (1:200), p53 (1:400), alpha-tubulin (1:200) and Hoechst 33342 (2 ug/mL). Cells were labeled for multiplexed imaging on two separate plates: a) Hoechst 33342, MitoTracker Red, phospho-histone H3, and alpha-tubulin, and b) Hoechst 33342, phospho-histone H2A.x, and c-Jun. A final rinse with HBSS (50 uL) was performed before analysis. The primary and secondary antibodies for the proteins were phospho-histone H3 (rabbit anti-phospho-histone H3 and FITC-donkey anti-rabbit IgG), phospho-histone H2A.x (mouse anti-phospho-histone H2A.x and FITC-donkey anti-mouse IgG), c-Jun (rabbit anti-phospho-c-Jun and Cy3-donkey anti-rabbit IgG), p53 (sheep anti-p53 and Cy5-donkey anti-sheep IgG), alpha-tubulin (mouse anti-alpha-tubulin and Cy5-donkey anti-mouse IgG). These antibodies are available as the CellCiphr HepG2 assay kit (Millipore).Digital images of each well were captured using a Cellomics ArrayScan VTI (Thermo Scientific Cellomics) (0.8 NA objective, 0.63x optical coupler, and XF-93 filter set) at 20x magnification. The images were acquired using the autofocus feature of the ArrayScan instrument, which entails the following steps. First, the camera focuses on channel 1 (Hoechst 33342), where nuclei are identified. Second, a Z offset of 1 um is used for capturing mitochondria (MitoTracker Red). […]

SMILES | outcome | AC50
COCC(=O)N(c1c(C)cccc1C)C(C)C(=O)OC (stereo not given) | inactive | –
CC1(C)C(C(=O)OC(C#N)c2cccc(Oc3ccccc3)c2)C1(C)C (stereo not given) | inactive | –
O=P(O)(O)CCCl | inactive | –
Cn1c(-c2ccccc2)cc(-c2ccccc2)[n+]1C | inactive | –
CNC(=O)Oc1cccc2ccccc12 | inactive | –
CCOC(=O)C(C)OC(=O)c1cc(Oc2ccc(C(F)(F)F)cc2Cl)ccc1[N+](=O)[O-] (stereo not given) | inactive | –
COP(=O)(OC)O/C(C)=C/C(=O)N(C)C | inactive | –
CC1(C)CCC(=Cc2ccc(Cl)cc2)C1(O)Cn1cncn1 (stereo not given) | – | 117 µM (active)
CCOP(=O)(OCC)Oc1nc(Cl)c(Cl)cc1Cl | inactive | –
CC1(C)CON(Cc2ccccc2Cl)C1=O | inactive | –
N#Cc1c[nH]cc1-c1cccc2c1OC(F)(F)O2 | – | 26.9 µM (active)
CC(C)Nc1nc(Cl)nc(NC(C)C)n1 | inactive | –
CCN(CC)c1nc(C)cc(OP(=S)(OC)OC)n1 | inactive | –
Cc1ccc(N=CN(C)C=Nc2ccc(C)cc2C)c(C)c1 | inactive | –
CC(C)=CC1C(C(=O)OCc2coc(Cc3ccccc3)c2)C1(C)C (stereo not given) | – | 62.5 µM (active)
CS(=O)(=O)c1cc(C(F)(F)F)ccc1C(=O)c1cnoc1C1CC1 | inactive | –
CC(C)N1C(=O)c2ccccc2NS1(=O)=O | inactive | –
CCCCC(O)(Cn1cncn1)c1ccc(Cl)cc1Cl (stereo not given) | inactive | –
CCNC(=O)NC(=O)C(C#N)=NOC | inactive | –
Cc1cnc(C2=NC(C)(C(C)C)C(=O)N2)c(C(=O)O)c1 (stereo not given) | inactive | –

SMILES | outcome | AC50
CCOc1nc(F)cc2nc(S(=O)(=O)Nc3c(Cl)cccc3Cl)nn12 | inactive | –
CCSC(=O)N1CCCCCC1 | inactive | –
COCc1cnc(C2=NC(C)(C(C)C)C(=O)N2)c(C(=O)O)c1 (stereo not given) | inactive | –
Nc1c(Cl)c(F)nc(OCC(=O)O)c1Cl | inactive | –
COC(=O)c1c(C(F)F)nc(C(F)(F)F)c(C2=NCCS2)c1CC(C)C | inactive | –
O=C(O)c1c(Cl)ccc2cc(Cl)cnc12 | inactive | –
COc1ccc(-c2ccccc2)cc1NNC(=O)OC(C)C | inactive | –
CO/N=C(/C1=NOCCO1)c1ccccc1Oc1ncnc(Oc2ccccc2Cl)c1F | inactive | –
CN=C=S | – | 69.2 µM (active)
CC(C)Oc1cccc(NC(=O)c2ccccc2C(F)(F)F)c1 | inactive | –
N#Cc1c(Cl)cccc1Cl | inactive | –
N#CN=C1SCCN1Cc1ccc(Cl)nc1 | inactive | –
CC(C)C1(C)N=C(c2ncccc2C(=O)O)NC1=O (stereo not given) | inactive | –
Cc1nc(N(C)C)nc(OC(=O)N(C)C)c1C | inactive | –
O=c1n(Cl)c(=O)n(Cl)c(=O)n1Cl | inactive | –
Cc1c(COC(=O)[C@@H]2[C@H](/C=C(\Cl)C(F)(F)F)C2(C)C)cccc1-c1ccccc1 | inactive | –
CCOc1nc(C(Cl)(Cl)Cl)ns1 | inactive | –
CC1(C)C(C=C(Cl)Cl)C1C(=O)OC(C#N)c1cccc(Oc2ccccc2)c1 (stereo not given) | – | 35.1 µM (active)
CN/C(=N\[N+](=O)[O-])NCc1cnc(Cl)s1 | inactive | –
CCC(C)n1c(=O)[nH]c(C)c(Br)c1=O (stereo not given) | inactive | –
